The source of these data is PubChem BioAssay (NCI).

Where “and” joins values, the source holds several entries; their conditions need not be identical. Equal values may be shown once. The panel holds about 83,000 compounds, 20% with a hit somewhere; the sample as a whole holds those more often.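 Growth was measured after 48 h exposure to one concentration of compound in 96-well plates. Values under 10 count as active.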 Calls of active or inactive are those of the source. Where a SMILES comes first, the peptide text is derived from it.

This test deals with U251 CNS. Briefly: NCI-60 one-dose screen, 48 h (100 = growth as untreated, 0 = no growth, -100 = all killed). Conditions: 10 µM unless noted. The protocol: Growth inhibition of the U251 human tumor cell line is measured as a screen for anti-cancer activity. Cells are grown in 96 well plates and exposed to the test compound for 48 hours. Compounds are tested at a single concentration, which is 10^-5 M for most compounds. The reported endpoint is percent growth (GI% or GIPRCNT), where numbers from 0 - 100% represent growth inhibition, and numbers from -100% - 0 represent cell death. For example, a value of 40 represents 60% growth inhibition. A value of 0 means no net growth occurred over the course of the experiment. A value of -40 indicates 40% of cells at the beginning of the experiment died by the end of the experiment. A value of -100 means all cells are dead at the end of the experiment.
NCI-60 Human Tumor Cell Lines Screen was performed using the standard one-dose NCI protocol, which is described in more detail at https://dtp.cancer.gov/discovery_development/nci-60/default.htm.
Compounds with GIPRCNT values below 10 were considered active. Activity score was based on GIPRCNT using the following formula: […]
Score is 0 for GIPRCNT values of 100 or above, 50 for GIPRCNT values of 0, and 100 for GIPRCNT values of -100.
For `CC(=O)Nc1ccc(S(N)(=O)=O)cc1`, the growth is 93% (inactive) and 96.2% (inactive).

As for `NC1CCC(C(=O)O)CC1` (stereo not given), the growth is 103% (inactive) and 106% (inactive).

Turning to `c1ccc(-c2nc3ccccc3s2)cc1`, the growth is 99.6% (inactive).

As for `Fc1ccc([I+]c2ccc(F)cc2)cc1`, the growth was 66.4% (inactive).

For the compound `Oc1ccc(Cc2ccccc2Cl)c(O)c1`, the growth is 96.2% (inactive).

In the case of `O=C(/C=C/c1ccccc1)c1ccccc1`, the growth was 75.1% (inactive).

Turning to `COc1ccc2cc1Oc1ccc(cc1)C[C@H]1c3cc(c(OC)cc3CCN1C)Oc1c(OC)c(OC)cc3c1[C@H](C2)N(C)CC3`, the growth was 24.2% (inactive).

Regarding `CCCCOc1ccc(Nc2cc(Cl)ccc2C(=O)O)cn1`, the growth was 98.1% (inactive) and 96.9% (inactive).

As to `O=C1c2c(O)ccc(O)c2C(=O)c2c(NCCNCCO)ccc(NCCNCCO)c21`, the growth was -67% (active) and -99.7% (active).

In the case of `ClCCOCCOc1ccc(C2CCCCC2)cc1`, the growth is 89.7% (inactive).

In the case of `C#CCOC(=O)Nc1ccccc1`, the growth was 98.2% (inactive).

As for `OC1COC(OCc2ccccc2)C(O)C1O` (stereo not given), the growth was 95.4% (inactive).

As to `CCCCOC(=O)/C=C\C(=O)NC(N)=O`, the growth is 96.4% (inactive).

With `CCOC(=O)c1c(C)cc(=O)oc1C`, the growth is 98.3% (inactive).

On to `NN1CCOC(c2ccccc2)C1` (stereo not given), for which the growth was 102% (inactive).

Consider `c1ccc(CNCCNCc2ccccc2)cc1`, for which the growth is 96% (inactive).

On to `CCCCNc1ccc(Nc2ccccc2)cc1`, for which the growth was 34.8% (inactive).

As to `CC(=O)NCC(=O)c1ccc([N+](=O)[O-])cc1`, the growth is 102% (inactive).

Consider `CN1CNC(=O)NC1`, for which the growth was 118% (inactive) and 87.5% (inactive).

For `CCCCCCCCCCNC(=O)CI`, the growth is 14.3% (inactive).

For the compound `Brc1ccc(SSc2ccc(Br)cc2)cc1`, the growth was 65.8% (inactive).

With `NC(Cc1ccccc1)C(=O)NC(Cc1ccccc1)C(=O)O` (stereo not drawn) (H-Phe-Phe-OH; configuration not given here), the growth was 99% (inactive) and 94% (inactive).

`O=C1C=C(Nc2ccccc2)c2ccccc2C1=O`: the growth is 96.6% (inactive).

For the compound `CC(C)C(C)(C)c1ccc(O)cc1`, the growth was 102% (inactive).

`Cc1ccc(=O)[nH]n1`: the growth was 99.7% (inactive) and 92.4% (inactive).

Take `OCC1OC(O)C(O)C(O)C1O` (stereo not given): the growth is 113% (inactive).

Turning to `CCCCCCCCCCCCCCCCC(C(=O)O)C(O)(CC(=O)O)C(=O)O` (stereo not given), the growth is 101% (inactive) and 8.93% (active).

Regarding `COc1ccc(C(=O)CC(c2ccccc2)C(C#N)c2ccccc2)cc1` (stereo not given), the growth was 83.2% (inactive).

Take `CCN(CCNS(C)(=O)=O)c1ccc(N)c(C)c1`: the growth was 82.3% (inactive) and 108% (inactive).

For `N#CC(C#N)N=Nc1cc(Cl)ccc1Cl`, the growth was 96.6% (inactive).

In the case of `O=C(Cc1ccccc1)c1ccc(O)c(Cl)c1`, the growth is 73% (inactive).

`O=c1n(CC2CO2)c(=O)n(CC2CO2)c(=O)n1CC1CO1` (stereo not given): the growth is 56.2% (inactive).

Take `C/C(=C\c1ccccc1)c1ccccn1`: the growth is 107% (inactive).

For the compound `NC(=O)NCCCC(N)C(=O)O` (stereo not given), the growth was 96.2% (inactive).

Turning to `NC(Cc1c[nH]c2ccccc12)C(=O)O` (stereo not given), the growth is 103% (inactive) and 97.4% (inactive).

As to `CC(=O)OCC1OC(OC(C)=O)C(OC(C)=O)C(OC(C)=O)C1OC(C)=O` (stereo not given), the growth is 95.6% (inactive) and 96% (inactive).

Turning to `Nc1cc(N)c(N)cc1N`, the growth was 15.6% (inactive).

`Nc1nc(N)c2[nH]cnc2n1`: the growth was 111% (inactive).

Turning to `CC1CCC(C(C)C)C(NNC(N)=O)C1` (stereo not given), the growth was 92.4% (inactive).

Take `Nc1ccc2c(O)cc(S(=O)(=O)O)cc2c1`: the growth was 101% (inactive).
